The source of these data is PubChem BioAssay (Tox21).

Inconclusive results are not listed. Activity calls are given as the source filed them. Unless noted, the call rests on the fitted dose curve; in most records, active means well fitted cell-killing curve with a large enough effect in the repeat runs; inconclusive means weak or mixed curves, or effect the other way; inactive means no such curve, though single readings can be large or run the other way.
On the % scale 0 is the no-effect control and ±100 the full control effect.

Peroxisome proliferator-activated receptor gamma (Homo sapiens), sequence (P37231 whole entry, looked up): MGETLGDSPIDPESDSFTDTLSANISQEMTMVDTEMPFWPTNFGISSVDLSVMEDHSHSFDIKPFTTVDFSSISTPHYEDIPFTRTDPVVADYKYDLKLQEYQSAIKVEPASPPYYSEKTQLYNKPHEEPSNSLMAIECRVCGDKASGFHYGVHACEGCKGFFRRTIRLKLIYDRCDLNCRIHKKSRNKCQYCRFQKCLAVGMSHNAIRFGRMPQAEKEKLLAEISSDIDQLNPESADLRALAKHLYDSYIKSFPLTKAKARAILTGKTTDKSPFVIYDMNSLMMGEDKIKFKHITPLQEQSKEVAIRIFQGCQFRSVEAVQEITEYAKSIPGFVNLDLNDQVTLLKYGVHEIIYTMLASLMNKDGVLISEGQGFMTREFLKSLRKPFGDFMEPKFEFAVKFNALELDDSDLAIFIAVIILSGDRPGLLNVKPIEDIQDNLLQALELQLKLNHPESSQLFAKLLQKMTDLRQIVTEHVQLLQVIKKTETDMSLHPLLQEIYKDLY

The target of one test is Peroxisome proliferator-activated receptor gamma (Homo sapiens) (UniProt P37231). Briefly: qHTS assay to identify small molecule agonists of the peroxisome proliferator-activated receptor gamma (PPARg) signaling pathway (AID 743094; active means well fitted activation curve with a large enough effect in the signal ratio in the repeat runs, not every such curve was filed as active; the % refers to the signal ratio). Conditions: HEK293H PPARg-UAS-bla, beta-lactamase FRET ratio, 17 h; series mostly up to 57 µM; activation: at the top concentration. Summed up:
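Beta-lactamase FRET fluorescence was the read-out after a 1 h room-temperature substrate step, following 17 h compound treatment at 37C of HEK293H cells expressing a UAS-driven bla reporter responsive to PPARg.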
A general note: qHTS replaces the single test concentration by a dilution series.
Consider `C[C@@H](O)[C@H]1C(=O)N2C(C(=O)O)=C(S[C@@H]3CN[C@H](CNS(N)(=O)=O)C3)[C@H](C)[C@H]12`, for which the “activation” value was 0.436% (inactive). On the same count and under the same terms, to `OCCc1ccncc1` belongs 4.41% (inactive); to `CC(C)(C(=O)O)c1ccc(C(O)CCCN2CCC(C(O)(c3ccccc3)c3ccccc3)CC2)cc1` (stereo not drawn), 0.199% (inactive); to `C1CCN(CN2CCCCC2)CC1`, 1.62% (inactive). On the same count and under the same terms, then `CC1=CC(=C(c2ccc(N)cc2)c2ccc(N)cc2)C=CC1=N`, with -4.84% [at 7.08 µM] (inactive). In the case of `CCCCCCCCCCCCSC#N`, the “activation” value was -3.35% (inactive). Consider `COc1cc(CNC(=O)CCCC/C=C/C(C)C)ccc1O`, for which the Potency entry is “inactive”. On to `C/C=C1\[C@H]2C=C(C)C[C@]1(N)c1ccc(=O)[nH]c1C2`, for which the “activation” value was -3.43% (inactive). The same measure, in the same setting: to `O=C(OC1C[C@H]2CC[C@@H](C1)[N+]21CCCC1)C(O)(c1ccccc1)c1ccccc1` (stereo partly drawn) belongs 0.831% (inactive); to `CC(=O)c1ccc(Cl)c(Cl)c1Cl`, -3.55% (inactive); to `C[C@H](CN1CCCC1)C(=O)c1ccc(C(F)(F)F)cc1`, -2.38% (inactive). The same measure, in the same setting: then `CC(C)CC(C)(C)C`, with 0.487% [at 78.9 µM] (inactive). Still for that read-out and setting: to `O=C1OC(=O)C2CC=CCC12` (stereo not drawn) belongs -2.35% [at 78.9 µM] (inactive); to `SCCOCCOCCS`, -4.43% (inactive); to `CC(C)(C)c1ccc(CCC=O)cc1`, 5.4% (inactive). In the case of `O=C(O)c1ccccc1-n1cc(C(=O)O)c(=O)c2cc(Nc3c(F)cc(F)cc3Cl)c(Cl)cc21`, the “activation” value is 2.01% (inactive). As to `O=C(O)COCC(=O)O`, the “activation” value was -8.89% [at 78.9 µM] (inactive). Still for that read-out and setting: to `NC(=O)c1ccccc1` belongs 3.79% [at 78.9 µM] (inactive); to `Cc1ccc(NC(=O)c2ccc(CN3CCN(C)CC3)cc2)cc1Nc1nccc(-c2cccnc2)n1`, -0.236% (inactive); to `CCN(CCCCOC(=O)c1ccc(OC)c(OC)c1)C(C)Cc1ccc(OC)cc1` (stereo not drawn), -6.79% [at 26.2 µM] (inactive). Turning to `CCCN(C1CCN(C(=O)C2CCNCC2)CC1)[C@@H]1CCc2ccc(OC)cc2C1`, the “activation” value is -11.2% (inactive).

The next test shares this target. Kind of test: qHTS assay to identify small molecule antagonists of the peroxisome proliferator-activated receptor gamma (PPARg) signaling pathway (AID 743191; calls by dose curve; further: nearly all actives have a fitted effect of over 30% in size). Conditions: HEK293H PPARg-UAS-bla, beta-lactamase ratio, antagonist, 17 h; series mostly up to 62.6 µM; ratio activity, negative = inhibition: at the top concentration. The method in brief: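 GeneBLAzer PPARg UAS-bla HEK293H cells carrying a UAS-driven beta-lactamase reporter were plated at 3000 cells/well, preincubated 5 h at 37C, then given compound for 17 h at 37C; LiveBLAzer B/G FRET substrate was read after 1 h at room temperature.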
On to `C[C@@H](O)[C@H]1C(=O)N2C(C(=O)O)=C(S[C@@H]3CN[C@H](CNS(N)(=O)=O)C3)[C@H](C)[C@H]12`, for which the “ratio activity, negative = inhibition” value is -0.984% (inactive). The same measure, in the same setting: to `COc1ccc(C(=O)c2ccc(C)cc2)c(O)c1` belongs 18.7% [at 81.1 µM] (inactive). Still for that read-out and setting: then `OCCc1ccncc1`, with -4.03% (inactive). Still for that read-out and setting: then `CC(C)(C(=O)O)c1ccc(C(O)CCCN2CCC(C(O)(c3ccccc3)c3ccccc3)CC2)cc1` (stereo not drawn), with -0.38% (inactive); and `C1CCN(CN2CCCCC2)CC1`, with 0.857% (inactive).

With `O=[N+]([O-])c1ccc(Cl)cc1Cl`, the “ratio activity, negative = inhibition” value is -13% (inactive).

As for `CCCCCCCCCCCCSC#N`, the “ratio activity, negative = inhibition” value is -3.57% (inactive). The same measure, in the same setting: then `C/C=C1\[C@H]2C=C(C)C[C@]1(N)c1ccc(=O)[nH]c1C2`, with 11.9% (inactive); and `O=C(OC1C[C@H]2CC[C@@H](C1)[N+]21CCCC1)C(O)(c1ccccc1)c1ccccc1` (stereo partly drawn), with -3.69% (inactive).

In the case of `O=C(O)CNc1ccccc1`, the “ratio activity, negative = inhibition” value was -11.3% (inactive). The same measure, in the same setting: then `O=C1OC(=O)C2CC=CCC12` (stereo not drawn), with 25.4% [at 81.1 µM] (inactive); and `SCCOCCOCCS`, with -9.85% (inactive); and `CC(C)(C)c1ccc(CCC=O)cc1`, with 3.7% (inactive). `O=C(O)c1ccccc1-n1cc(C(=O)O)c(=O)c2cc(Nc3c(F)cc(F)cc3Cl)c(Cl)cc21`: the “ratio activity, negative = inhibition” value is -13.7% (inactive). On the same count and under the same terms, then `NC(=O)c1ccccc1`, with 15.5% [at 81.1 µM] (inactive); and `CCN(CCCCOC(=O)c1ccc(OC)c(OC)c1)C(C)Cc1ccc(OC)cc1` (stereo not drawn), with 4.92% (inactive); and `CCCN(C1CCN(C(=O)C2CCNCC2)CC1)[C@@H]1CCc2ccc(OC)cc2C1`, with -3.99% (inactive).

System in another test: not listed separately
Briefly: qHTS assay to identify small molecule antagonists of the peroxisome proliferator-activated receptor gamma (PPARg) signaling pathway - cell viability counter screen (AID 743194). Further: nearly all actives have a fitted effect of over 55% in size. Further: potency means the concentration at half of the fitted maximal effect. Conditions: PPARg-bla HEK293H viability, CellTiter-Glo luminescence, 17 h, co-treated with 50 nM rosiglitazone; series mostly up to 62.6 µM; activity change, negative = cytotoxicity: at the top concentration. The method in brief:
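PPARg-UAS-bla HEK293H cells were plated, rested 5 h at 37 C, then treated with compounds plus rosiglitazone (50 nM final) for 17 h at 37 C; viability was then read by CellTiter-Glo luminescence after 30 min at room temperature.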
Regarding `C=CC(C)(O)CC/C=C(/C)CCC=C(C)C` (stereo not drawn), the “activity change, negative = cytotoxicity” value was 10.2% (inactive). Same read-out and setting: then `CC/C=C/CCO`, with -16.4% [at 81.1 µM] (inactive). In the case of `C[C@@H](O)[C@H]1C(=O)N2C(C(=O)O)=C(S[C@@H]3CN[C@H](CNS(N)(=O)=O)C3)[C@H](C)[C@H]12`, the “activity change, negative = cytotoxicity” value is 12.8% (inactive).

For `O=C(NC1CCN(CCc2c[nH]c3ccccc23)CC1)c1ccccc1`, the “activity change, negative = cytotoxicity” value was -0.625% (inactive).

For the compound `Cc1c(-c2cccnc2)c2ccccc2n1CCCCC(=O)O`, the “activity change, negative = cytotoxicity” value is -7.74% (inactive). On the same count and under the same terms, then `COc1ccc(C(=O)c2ccc(C)cc2)c(O)c1`, with 19.2% [at 81.1 µM] (inactive); and `O=C(O)c1cc(C(=O)O)c(C(=O)O)cc1C(=O)O`, with 9.98% (inactive); and `OCCc1ccncc1`, with -23.1% (inactive). Same read-out and setting: to `C1CCN(CN2CCCCC2)CC1` belongs 9.68% (inactive); to `O=C1c2ccccc2C(=O)c2c1ccc(O)c2O`, 14.8% (inactive). Same read-out and setting: to `CC1=CC(=C(c2ccc(N)cc2)c2ccc(N)cc2)C=CC1=N` belongs -29.3% [at 5.95 µM] (inactive); to `O=[N+]([O-])c1ccc(Cl)cc1Cl`, 2.22% (inactive). As for `CCCCCCCCCCCCSC#N`, the “activity change, negative = cytotoxicity” value is 14.6% (inactive). In the case of `COc1cc(CNC(=O)CCCC/C=C/C(C)C)ccc1O`, the “activity change, negative = cytotoxicity” value was 3.7% (inactive). On the same count and under the same terms, to `C/C=C1\[C@H]2C=C(C)C[C@]1(N)c1ccc(=O)[nH]c1C2` belongs 0.639% (inactive). Consider `Cc1cc(SC2=C(O)C[C@@](CCc3ccc(N)cc3)(C(C)C)OC2=O)c(C(C)(C)C)cc1CO`, for which the “activity change, negative = cytotoxicity” value is 9.51% (inactive). The same measure, in the same setting: to `O=C(OC1C[C@H]2CC[C@@H](C1)[N+]21CCCC1)C(O)(c1ccccc1)c1ccccc1` (stereo partly drawn) belongs 10.3% (inactive). `CC(C)C[C@H](NC(=O)[C@H](Cc1ccccc1)NC(=O)c1cnccn1)B(O)O`: the Potency was 84.1 nM (active). Consider `CC/C=C\CCO`, for which the “activity change, negative = cytotoxicity” value was -22% (inactive). On the same count and under the same terms, then `CC(=O)c1ccc(Cl)c(Cl)c1Cl`, with 26.1% (inactive); and `C[C@H](CN1CCCC1)C(=O)c1ccc(C(F)(F)F)cc1`, with 0.85% (inactive).

Take `C=CCCC`: the “activity change, negative = cytotoxicity” value was -4.85% [at 81.1 µM] (inactive). The same measure, in the same setting: to `O=C(O)CNc1ccccc1` belongs 5.47% (inactive); to `CC(C)CC(C)(C)C`, 11.5% [at 81.1 µM] (inactive); to `O=C1OC(=O)C2CC=CCC12` (stereo not drawn), 14.4% [at 81.1 µM] (inactive). Turning to `SCCOCCOCCS`, the “activity change, negative = cytotoxicity” value was 14.5% (inactive). Same read-out and setting: to `S=c1[nH][nH]c(=S)s1` belongs 16.6% (inactive); to `CC(C)(C)c1ccc(CCC=O)cc1`, -12.2% (inactive). For the compound `Cc1nc2sccn2c(=O)c1CCN1CCC(=C(c2ccc(F)cc2)c2ccc(F)cc2)CC1`, the “activity change, negative = cytotoxicity” value is -1.96% (inactive). On the same count and under the same terms, to `O=C(O)COCC(=O)O` belongs -0.0137% [at 81.1 µM] (inactive); to `NC(=O)c1ccccc1`, 3.33% [at 81.1 µM] (inactive); to `Cc1ccc(NC(=O)c2ccc(CN3CCN(C)CC3)cc2)cc1Nc1nccc(-c2cccnc2)n1`, 12.8% (inactive).

Take `CCC(C)C1N=C(C)C(C)S1` (stereo not drawn): the “activity change, negative = cytotoxicity” value is 14.7% (inactive). Same read-out and setting: to `CCN(CCCCOC(=O)c1ccc(OC)c(OC)c1)C(C)Cc1ccc(OC)cc1` (stereo not drawn) belongs -11% (inactive); to `CCCN(C1CCN(C(=O)C2CCNCC2)CC1)[C@@H]1CCc2ccc(OC)cc2C1`, -25.8% (inactive).
